Compound activity (PubChem)
Pf growth 96h: P. falciparum growth inhibition at 96 hours | P. falciparum luciferase reporter growth, 96 h | AID 504834 | Potency, µM (doses to about 28.7 µM), for inactives: top-dose activity change, negative = inhibition, usual class: inhibitors | 6.9% of 320,000 active; also: potency is read from the fitted curve at half-maximal effect; % is scaled to controls: 0 for no effect and ±100 for the full control effect
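Erythrocytes infected with luciferase-expressing P. falciparum were dispensed at 2% hematocrit and 0.05% parasitemia (final), then incubated with compounds 96 hours at 37 C in 5% CO2. Luminescence after detection reagent addition reported growth.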
CHX counter: affects cycloheximide protein synthesis inhibition readout, counter-screen. cell reporter, cycloheximide protein synthesis inhibition counterscreen. AID 2314. 12% of 300,000 active. max response, %; in the data active = max response mostly above about 13%, no sharp cut-off; inactive = mostly below about 14%; also: read at 38.3 µM for the half of the compounds with a filed dose; 0% is about no effect
AMA1 RON2 block: disrupts binding of P. falciparum AMA1 to RON2 | AlphaScreen AMA1-biotinylated RON2 peptide binding | Potency, µM (doses to about 58.2 µM), for the others: at the top dose activity change, negative = inhibition, actives largely listed as inhibitors | 0.2% of 360,000 active | AID 720542;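 also: potency is read from the fitted curve at half-maximal effect; 0% = vehicle wells and -100% = peptide control; nearly all actives have a fitted effect of over 45% in size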
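AMA1 (3D7) with his tag at 25 nM final met compounds first, then biotinylated RON2 peptide at 25 nM; detection used donor plus acceptor beads, 10 µg/mL apiece, read by AlphaScreen after 30 min at room temperature.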
SARS PLpro yeast: blocks SARS-CoV papain-like protease in a yeast assay; S. cerevisiae expressing SARS-CoV PLpro, growth rescue; Potency, µM (titrated, usually from 32.9 µM), inactives show at the highest dose activity, positive = growth rescue, usual class: activators; AID 485353; 0.19% of 330,000 active; calls by dose curve; also: potency is read from the fitted curve at half-maximal effect; 0% is about no effect; nearly all actives have a fitted effect of over 55% in size
Pf growth 48h: P. falciparum growth inhibition at 48 hours (one generation) | AID 504832 | Potency, µM (titrated, usually from 28.7 µM), for the others: at the highest dose activity change, negative = inhibition, most hits filed as inhibitors | P. falciparum luciferase growth in erythrocytes, 48 h | 5.9% of 310,000 active; also: potency is read from the fitted curve at half-maximal effect; % is scaled to controls: 0 for no effect and ±100 for the full control effect
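Compounds are pin-transferred into medium, infected erythrocytes (2% hematocrit, 0.1% parasitemia final) are added, and plates sit one parasite generation at 37 C in 5% CO2. Detection reagent is then added and luminescence measured.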
Shiga inhibitor: Shiga toxin inhibition | 9.2% of 290,000 active | Vero cells, Shiga toxin protein synthesis inhibition reporter | inhibition, % at 38.7 µM; in the data active = inhibition mostly above about 28%, no sharp cut-off; inactive = mostly below about 43%; also: 0% is about no effect
* hit, by the source's call. Sampled rows, rich in hits. Any-hit rate of the full collection: about 19%. Unless noted, calls follow the shape of the dose curve; as a rule, active = well fitted curve in the direction sought with a large enough effect; inconclusive = small, poorly fitted or top-dose-only effect, or another doubt; inactive = no such curve, though single readings can be large; an effect the other way counts as inactive or inconclusive.

Cc1ccccc1OCCCC(=O)NCc1ccco1 was read as Pf growth 96h 0%, CHX counter 3, AMA1 RON2 block 11%, SARS PLpro yeast -1%, Pf growth 48h -12% and Shiga inhibitor -3.
Screening COc1ccc(CCC(=O)OCC(=O)NC2CCCC2)cc1OC returned AMA1 RON2 block -7%.
COc1ccc(C(=O)Oc2cccc3cccnc23)cc1[N+](=O)[O-] was read as Pf growth 96h 22%, CHX counter -4, AMA1 RON2 block 37%, SARS PLpro yeast -6%, Pf growth 48h -24% and Shiga inhibitor 3.
For O=C(Nc1ncc2c(n1)-c1ccccc1CC2)c1cccs1 the results were Pf growth 96h inconclusive, CHX counter 28*, AMA1 RON2 block 0%, SARS PLpro yeast -3%, Pf growth 48h inconclusive and Shiga inhibitor 64.
`Cc1nc2ccccc2n1-c1ccccc1` gave Pf growth 96h -16%, CHX counter -2, AMA1 RON2 block -14%, SARS PLpro yeast 11%, Pf growth 48h -1% and Shiga inhibitor -1.
`CC(=O)c1ccc(N=c2scc(C)n2C(C)C)cc1` gave Pf growth 96h -6%, CHX counter 40*, AMA1 RON2 block -20%, SARS PLpro yeast -3%, Pf growth 48h 33% and Shiga inhibitor 57.
CC(C)CCNC(=S)Nc1ccc([N+](=O)[O-])cc1 was read as Pf growth 96h 18%, CHX counter 30*, AMA1 RON2 block 11%, SARS PLpro yeast -88%, Pf growth 48h inconclusive and Shiga inhibitor 56.
Screening Cc1cccc(N2CCN(C(=O)c3ccncc3)CC2)c1C returned Pf growth 96h -9%, CHX counter -3, AMA1 RON2 block 9%, SARS PLpro yeast 2%, Pf growth 48h -18% and Shiga inhibitor -13.
Screening COc1ccc(C)cc1NC(=O)CSc1nnc(COc2ccc(Cl)cc2)n1Cc1ccco1 returned Pf growth 96h inconclusive, CHX counter 5, AMA1 RON2 block -23%, SARS PLpro yeast -20%, Pf growth 48h inconclusive and Shiga inhibitor 21.
For O=C(NN1CCCCC1)c1ccc(COc2ccc(Cl)cc2)cc1 the results were Pf growth 96h inconclusive, CHX counter -3, AMA1 RON2 block -10%, SARS PLpro yeast 1%, Pf growth 48h 6% and Shiga inhibitor -6.
For Cc1ccc(CNC(=O)c2cc3ccccc3oc2=O)cc1 the results were AMA1 RON2 block 0%.
Screening CCOc1ccc(C2=Nn3c(nnc3-c3ccc(OC)cc3)SC2)cc1 returned Pf growth 96h inconclusive, CHX counter -4, AMA1 RON2 block -7%, SARS PLpro yeast -4%, Pf growth 48h 15µM* and Shiga inhibitor 1.
`COCCN(C(=O)C1CCCO1)c1c(N)n(CC(C)C)c(=O)[nH]c1=O` (centres undefined) gave Pf growth 96h -23%, AMA1 RON2 block -7%, SARS PLpro yeast 3% and Pf growth 48h -18%.
